Results on 5 molecules are retold here after ChEMBL document CHEMBL4513146, “CO-ADD screening of Karazin Kharkiv National University (Ukraine) compounds”.

Assay [1] has as its system Staphylococcus aureus. Conditions: Concentration 32 ug.mL-1;; ASSAY_TEST Inhibition of Bacterial Growth; detection method Absorption (OD600); MEDIA CAMHB; plate type 384well; NBS; CORNING #3640; time 18 hr.
Assay [2] deals with Escherichia coli. Conditions: Concentration 32 ug.mL-1;; ASSAY_TEST Inhibition of Bacterial Growth; detection method Absorption (OD600); MEDIA CAMHB; plate type 384well; NBS; CORNING #3640; time 18 hr.

Potency and affinity values are given separately.

For the molecule `COc1ccc(-c2cc3c4nnc(SCC(=O)Nc5cccc(C#N)c5)n4ccn3n2)cc1`, the Inhibition in assay [1] was 1.06%; in assay [2], -0.96%.

As to `COc1ccccc1NC(=O)Cn1nc2c(Sc3ccccc3)nccn2c1=O`, the Inhibition in assay [1] is -14.27%; in assay [2], -3.78%.

`CC1CCCN(c2nccn3c(=O)n(CC(=O)Nc4ccc5c(c4)OCO5)nc23)C1` (stereo not given): the Inhibition in assay [1] is listed as -13.51%; in assay [2], -11.79%.

As for `CCOc1ccccc1NC(=O)Cn1nc2c3c4c(sc3ncn2c1=O)CCCC4`, the results for the Inhibition in assay [1] and in assay [2] were -4.82% and -7.86%, respectively.

For the molecule `COc1ccc2[nH]cc(C(=O)CSc3nnc4c(=O)n(-c5cccc(Cl)c5C)ccn34)c2c1`, the Inhibition was 18.84% in assay [1] and 2.67% in assay [2].
